OPRM1-OPRD1 inv = mu-delta opioid heterodimer inverse agonism; P35372+P41143; AID 504357; inhibition, % at 9.3 µM; cell-based MOR-DOR heterodimer luminescence; hit rate 0.21% among 340,000; in the data active = inhibition above about 22%, passing the limit was not always enough;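 note: 0% = cells with DMSO and 100% = wells without cells with DMSO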
HTR5A ag = counter-screen for OPRM1-OPRD1 agonists: human HTR5A agonism; P47898; HTR5A agonist assay, luminescence, cell-based; activation, % at 9.3 µM; hit rate 0.61% among 340,000; AID 504692; in the data active = activation mostly above about 9.5%, no sharp cut-off; inactive = mostly below about 7.6%;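 note: 0% = cells with vehicle only and 100% = reference agonist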
Target sequence (P47898 whole entry, looked up): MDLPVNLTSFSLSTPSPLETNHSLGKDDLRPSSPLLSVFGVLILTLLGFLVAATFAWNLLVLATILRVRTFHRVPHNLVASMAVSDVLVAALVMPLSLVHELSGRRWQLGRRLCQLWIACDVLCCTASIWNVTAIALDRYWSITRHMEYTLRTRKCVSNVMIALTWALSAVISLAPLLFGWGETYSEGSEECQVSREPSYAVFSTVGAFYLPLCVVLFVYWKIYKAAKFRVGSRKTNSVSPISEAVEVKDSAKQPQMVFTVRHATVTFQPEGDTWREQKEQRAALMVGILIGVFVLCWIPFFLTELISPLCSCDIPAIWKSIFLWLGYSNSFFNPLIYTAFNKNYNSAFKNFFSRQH
HTR5A inv ag = HTR5A inverse agonism, opioid heterodimer counter-screen; hit rate 0.083% among 340,000; HTR5A cell line, luminescence; P47898; inhibition, % at 9.3 µM; in the data active = inhibition mostly above about 23%, no sharp cut-off; inactive = mostly below about 18%;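 note: 0% = cells with DMSO and 100% = no-cell wells with DMSO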
MOR-DOR ag-1 = agonists of human mu-delta opioid receptor heterodimerization; cells, OPRM1-OPRD1 heterodimerization, luminescence; activation, % at 9.3 µM; hit rate 0.3% among 340,000;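 note: 0% = vehicle-treated cells and 100% = reference agonist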
MOR-DOR ag-2 = opioid heterodimer agonism, HTR5A counter-screen. shares compounds with HTR5A ag. U2OS counter-screen cells, complementation luminescence, 3 h. activation, % at 9.3 µM. hit rate 13% among 800. AID 504913
HTR5A ag confirm = HTR5A (human) agonism, confirmation | shares compounds with HTR5A ag | HTR5A agonist cell assay, luminescence | activation, % at 9.3 µM | hit rate 17% among 800 | AID 504915; in the data active = activation above about 17%;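 note: 0% = cells with vehicle only and 100% = full reference agonist response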
An asterisk follows results filed as active; / = no result shown. A selection: hits, their analogues and other compounds. The true share with any hit is near 1.1%. Cut-off read from the data, not from the text of the source, unless noted: active = activation above about 18%; inactive = the rest.

SMILES | OPRM1-OPRD1 inv | HTR5A ag | HTR5A inv ag | MOR-DOR ag-1 | MOR-DOR ag-2 | HTR5A ag confirm
COc1ccc(NC(=O)NCCN2CCN(c3cccc(Cl)c3)CC2)cc1 | -17 | 19* | -58 | 3 | 15 | 23*
COc1ccc(NC(=O)CSc2c3c(nc4cc(Cl)ccc24)CCCC3)cc1OC | -4 | -5 | 14 | 1 | / | /
Cc1ccc(C2/C(=C(/O)c3ccc4c(c3)CC(C)O4)C(=O)C(=O)N2CCCn2ccnc2)cc1 (centres undefined) | 10 | 0 | -2 | -2 | / | /
CC(=O)NC(CC(=O)OCC(=O)N1CCc2ccccc21)c1ccccc1 (centres undefined) | -1 | 1 | -4 | 0 | / | /
C=C(C)Cn1cnc2cc(C)c(C)cc21 | -15 | -4 | 12 | 3 | / | /
COc1ccc2oc(C(=O)CCC(=O)O)c(N)c2c1 | -9 | 0 | 19 | 2 | / | /
OCC[C@@H]1C[C@@H](O)[C@H](O)[C@]2(OCCc3ccccc32)O1 | 12 | -1 | 0 | -2 | / | /
O=C(C1CCN(S(=O)(=O)c2ccccc2)CC1)N1CCc2ccccc21 | 8 | 8 | -20 | -2 | / | /
Cc1cccc(CSCCNC(=O)COc2ccc(Cl)cc2)c1 | -21 | 14* | 2 | 3 | -6 | -4
O=[n+]1c2c(n([O-])c3cc(F)c(N4CCCC4)cc31)CCC2 | 15 | 4 | -12 | -4 | / | /
C=CCOc1ccc(/C=C/C(=O)OCc2csc(CC(=O)Nc3ccccc3C)n2)cc1 | -16 | 20* | -50 | 4 | 33* | 7
COC(=O)c1c(C(=O)OC)c2n(c1C)Cc1ccccc1C2 | 6 | 15* | 1 | -1 | 0 | 3
CN(C)S(=O)(=O)c1ccc(/C(O)=C2/C(=O)C(=O)N(Cc3cccnc3)C2c2ccncc2)cc1 (centres undefined) | 15 | -3 | 11 | -3 | / | /
CCS(=O)(=O)N1Cc2ccccc2CC1C(=O)Nc1ccc(OC)c(OC)c1 (centres undefined) | 6 | 15* | 1 | -1 | 1 | 5
CC(c1ccc(O)cc1)(c1ccc(O)cc1)c1ccc(CCBr)cc1 | 6 | 15* | -53 | -1 | 7 | 3
Cc1csc(Cn2c(CN(C)C)nc3ccccc3c2=O)n1 | 8 | -1 | 5 | -1 | / | /
Cc1ccc(-c2nc(NC(=O)c3nn(C)cc3[N+](=O)[O-])sc2C)cc1C | -80 | 17* | 2 | 14 | 24* | 12
O=C(COC(=O)c1cccc(OC(F)F)c1)Nc1cccc(S(=O)(=O)N2CCCC2)c1 | -3 | 4 | -10 | 1 | / | /
COc1ccc(-n2c(C)cc(C(=O)COC(=O)c3ccc(O)cc3O)c2C)cc1 | -45 | 15* | -12 | 11 | 7 | 10
CCn1c(C)nc2cc(C(=O)N/N=C/c3ccc(OC)c(O)c3)ccc21 | -1 | 14* | -27 | 0 | 0 | -1
Cc1oc2c(c1C(=O)c1ccc(Cl)cc1)C(=O)C(=O)c1ccccc1-2 | -17 | 0 | 0 | 3 | / | /
CCn1c(N2CCN(C(=O)NC3CCCCC3)CC2)nc2ccccc21 | 3 | 24* | -47 | -1 | 16 | 2
C/C(=N/NS(=O)(=O)c1ccc(Cl)cc1)c1ccc2c(c1)OCO2 | 17 | 15* | -7 | -3 | 3 | -1
CC1=CC(C)(C)N2C(=O)C3(NCCc4c3[nH]c3ccccc43)c3cc(C)cc1c32 (centres undefined) | -13 | 16* | -24 | 3 | 32* | 6
Cc1ccc(CNS(=O)(=O)c2ccc(CN3C(=O)c4cccnc4C3=O)cc2)o1 | 3 | 1 | 14 | -1 | / | /
CCC(=O)NCCc1nc2cc(NC(=O)c3ccc(F)cc3)ccc2n1C | 14 | 1 | -5 | -3 | / | /
CCCCc1cc(=O)oc2cc(OCC(=O)NC3CCN(Cc4ccccc4)CC3)ccc12 | -10 | 15* | -9 | 2 | 5 | 8
CC(C)(C)c1ccc(Oc2ccc(NC(=O)c3ccco3)cn2)cc1 | -32 | 16* | 16 | 6 | 28* | -2
O=S(=O)(c1ccc2c(c1)OCCO2)N1CCN(Cc2ccc3c(c2)OCO3)CC1 | 16 | -1 | -7 | -3 | / | /
O=C(Oc1c(Cl)cc(Cl)c2cccnc12)c1cccs1 | -29 | 17* | 11 | 6 | 8 | -1

Bioassay records from PubChem BioAssay.
